Source: PubChem
The list is not random: actives were taken first. Their share in the collection is about 4.3%.
GRIN3A LBD mod: modulators (binders) of human NR3A ligand-binding domain; NR3A LBD differential scanning fluorimetry, Tm shift; 0% = protein alone, 100% = glycine-bound protein; Tm shift relative to glycine control, % at 25 µM; 340,000 tested, 2.5% active; AID 1259313;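 active = melting temperature shift of at least 10% of the positive control shift, at one fixed dose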
FAS TE block: inhibitors of human fatty acid synthase thioesterase domain. recombinant FAS-TE, OMFH fluorogenic substrate, fluorescence endpoint. inhibition, % at 15 µM. 360,000 tested, 0.67% active. AID 602261;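 active = compounds whose normalised, plate-corrected inhibition of enzyme fluorescence in the single-dose primary screen is 50% or more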;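 note: 0% = DMSO with enzyme and 100% = substrate without enzyme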
rCAG binder: binds r(CAG) RNA repeats; r(CAG) RNA repeat, TO-PRO-1 dye displacement fluorescence; inhibition, % at 3 µM; 370,000 tested, 1.3% active; AID 651821;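 active = inhibition above the plate cutoff, the mean of all test compounds on that plate plus 3 SD, cut at about 35% in these data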;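 note: 0% = DMSO alone and 100% = 100 µM mitoxantrone as full dye displacement; higher means more dye released from RNA so lower well fluorescence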
NadD inh: NadD (S. aureus) enzyme inhibition. inhibition, % at 20 µM. AID 602399. purified NadD enzyme, colorimetric absorbance read-out. 360,000 tested, 0.78% active; in the data active = inhibition above about 26%
Numbers without * were called inactive; nt = no result shown.

SMILES	GRIN3A LBD mod	FAS TE block	rCAG binder	NadD inh
CC(C)C[C@@H]1COc2cccc(N3CCCC3)c2S(=O)(=O)N1C	nt	nt	-2	nt
Brc1ccc(C=Nc2ccc(Nc3ccccc3)cc2)s1	12*	35	nt	6
COc1ccc(OCCCC(=O)Nc2ccc(S(=O)(=O)N3CCOCC3)cc2)cc1	11*	4	4	-6
Cc1ccc(S(=O)(=O)N(CC(=O)Nc2cccc([N+](=O)[O-])c2)C2CCCCC2)cc1	-3	28	10	-7
CN(C)c1cccc(/C=C2\CC3(OC(=O)C4CCCC4)CCCN2C3)c1 (stereo unspecified)	nt	nt	4	nt
CN(C)c1ccc(C(=O)NCc2ccc3c(c2)CCO3)cc1	10*	1	-3	3
CC[C@@]12C(=O)N(c3ccccc3)C(=O)N1[C@H](c1cccc(C)c1)[C@@H]1C(=O)N(Cc3ccccc3)C(=O)[C@@H]12	-2	3	-3	1
COC(=O)CC1Sc2ccccc2NC1=O (stereo unspecified)	14*	-9	-1	1
Clc1ccc2nc(-c3ccncc3)cc(-c3ccccc3)c2c1	24*	0	2	1
O=C(Nc1cccc(C(F)(F)F)c1)OC1CCC12CCC(c1ccccc1)CC2 (stereo unspecified)	nt	nt	5	nt
COCCCNC(=O)C[C@H]1C[C@@]2(C(=O)OC)C(=C[C@H](C3CCCC3)O[C@@H]2C)N(Cc2cccc3ccccc23)C1=O	nt	nt	1	nt
Nc1n[nH]c(=S)n1/N=C1/C(=O)Nc2ccccc21	26*	-6	14	14
Cc1cccc[n+]1C1C(c2ccccc2)C(C#N)=C(C(=C=[N-])C#N)NC1(O)C1CC1 (stereo unspecified)	0	-6	nt	34*
C=CCN1C(=O)[C@@H](CC(=O)NCCCC)[C@]2(C(=O)OCC)CCCCC/C=C/12	nt	nt	0	nt
NNc1ccc([N+](=O)[O-])c2[nH][nH]c(=O)c12	nt	-2	42*	19
COC(=O)c1cccc2c([N+](=O)[O-])c(NC(C)=O)cc(C(=O)OC)c12	nt	nt	1	nt
CC(=O)Nc1ccc(/C=N/NC(=O)CCN2CCN(c3ccccc3)CC2)cc1	33*	-5	-4	1
O=C(COC(=O)c1cc(-c2ccccc2)nc2ccccc12)Nc1ccc2c(c1)OCO2	13*	25	1	11
CCCCCCCCN1C(=O)[C@@H](CC(=O)N2CCN(C(=O)c3ccco3)CC2)C[C@@]2(C(=O)OC)C1=C[C@H](COCc1ccccc1)O[C@@H]2C	nt	nt	6	nt
C#CCNC(=O)C[C@H]1C[C@@]2(C(=O)OC)C(=C[C@H](COCc3ccccc3)O[C@@H]2C)N(CCc2ccc(OC)c(OC)c2)C1=O	nt	nt	4	nt
Cc1[nH]n(-c2ccccc2)c(=S)c1C=Nc1ccc([N+](=O)[O-])cc1	23*	-9	5	13
COc1ccccc1N1N=C(c2ccc([N+](=O)[O-])cc2)CC1c1ccccc1 (stereo unspecified)	4	27	-3	0
Cc1ccc(N2C(=O)C3C4C=CC(CNC(=S)Nc5ccc(F)cc5)(O4)C3C2=O)cc1 (stereo unspecified)	-4	1	5	0
O=C(Nc1ccc(Cl)cc1)Nc1nnc(Cc2ccc([N+](=O)[O-])cc2)s1	0	0	7	16
O=C(Nc1ccc(Cl)cc1)Nc1nnc(-c2ccncc2)s1	20*	1	16	19
SMILES	GRIN3A LBD mod	FAS TE block	rCAG binder	NadD inh
COc1ccc(-c2nc(SCC(=O)Nc3cc(C)on3)n[nH]2)cc1	10*	-8	nt	-2
CCC1CCCCN1S(=O)(=O)c1ccc(C(=O)Nc2nnc(-c3cccs3)o2)cc1 (stereo unspecified)	-5	3	nt	42*
CC(OC(=O)CN(C)S(=O)(=O)c1ccc(Cl)cc1)C(=O)Nc1ccc(N2CCOCC2)cc1 (stereo unspecified)	-1	-2	6	4
CCOC(=O)Cc1csc(NS(=O)(=O)c2ccc(F)cc2)n1	0	0	6	1
Cc1nc(Cl)cc(N/N=C/c2ccc(O)cc2O)n1	19*	1	1	0
COc1cccc(-c2cc(C(C)=O)c3n(c2=O)CCC3)c1OC	nt	nt	1	nt
COc1cc(C(=S)N2CCCC2)ccc1OS(=O)(=O)c1ccc(NC(C)=O)cc1	20*	37	4	-5
CC1CCN(Cc2nnnn2CCCC(=O)NC(c2ccccn2)C(F)(F)F)CC1 (stereo unspecified)	12*	-2	-8	-1
COc1ccc(/C(O)=C/C(=O)C(=O)NNC(=O)c2ccccc2)cc1	-3	0	25	8
O=C(Cn1cnc2ccccc2c1=O)Nc1ccc2c(c1)OCO2	2	-13	1	3
CCOC(=O)c1cccc(NC(=O)c2ccc(NC(=O)c3ccco3)cc2)c1	31*	2	0	-8
Cc1ccc2[nH]c(C(=O)N/N=C/c3ccccc3O)c(C)c2c1	19*	6	12	2
CCN(CC)C(=O)CC[C@H]1CC[C@]2(CCCN(C3CCCCC3)C2)O1	nt	nt	3	nt
COc1ccc(OC)c(-c2csc(NC(=O)COC(=O)c3ccc(NC(=O)CC#N)cc3)n2)c1	13*	13	nt	48*
COc1ccc(/C=N/NC(=O)c2c(C)nnn2-c2nonc2N)cc1OC	19*	-4	-4	-9
Nc1c(S(=O)(=O)c2ccccc2)c2nc3ccccc3nc2n1Cc1ccco1	-6	-8	12	10
COC(=O)[C@]12C[C@H](CC(=O)NCC34CC5CC(CC(C5)C3)C4)C(=O)N(CCc3ccc(OC)c(OC)c3)C1=C[C@H](COCc1ccccc1)O[C@@H]2C	nt	nt	10	nt
COC(=O)[C@]12C[C@H](CC(=O)NCC3CCCCC3)C(=O)N(Cc3ccco3)C1=C[C@H](C(C)(C)C)O[C@@H]2C	nt	nt	-1	nt
COC(=O)C1CN(Cc2cn(Cc3ccccc3)nn2)CCS(=O)(=O)N1Cc1ccc(C)cc1 (stereo unspecified)	nt	nt	3	nt
Cc1ccc(NC(=S)NCCSc2ccc(Cl)cc2)cc1	18*	25	1	-5
O=C(Nc1ccc(C(=O)N2CCCCC2)cc1)Nc1cccc(Cl)c1	13*	-2	5	-6
COc1cccc(Oc2coc3cc(OC(=O)N4CCOCC4)ccc3c2=O)c1	10*	10	-2	-3
Cc1ccc(NC(=O)/C(C#N)=C/c2ccsc2)c(C)c1	12*	-4	-4	-4
C=CCn1c(SCC(=O)NC2CCCC2)nc2sc(C)cc2c1=O	21*	-4	-2	-2
CC(=O)Nc1ccc(NC(=O)C(C)OC(=O)CN(C)S(=O)(=O)c2ccc(Cl)cc2)cc1 (stereo unspecified)	15*	-2	-3	-2
SMILES	GRIN3A LBD mod	FAS TE block	rCAG binder	NadD inh
Cc1cc(C(=O)N/N=C/c2ccc(OCc3ccccc3)cc2)c(C)o1	14*	18	3	1
CC(C)[C@H](NC(=O)c1ccccc1)C(=O)N1CCC[C@H]1C(=O)NCc1ccccc1	nt	nt	2	nt
CC(=O)Nc1ccc2c(O)cc(S(=O)(=O)O)cc2c1	2	-9	2	-1
CCn1cc(/C=N\NC(=O)c2ccc3c(c2)c(C)c(C)n3Cc2ccccc2)c(C)n1	19*	8	17	-9
Nc1ncc(Br)cc1S(=O)(=O)NCCC(=O)Nc1cccc(Cl)c1	23*	35	11	0
COC(=O)[C@]1(Cc2ccccc2)N[C@H](CN(C)S(=O)(=O)c2ccc(C(C)(C)C)cc2)[C@@H]2C(=O)N(C)C(=O)[C@@H]21	15*	18	1	-6
